A short description of test [1]: BSK_4H_Eotaxin3: BioMAP Diversity Plus: 4H Assay for Eotaxin 3 Biomarker Activity (AID 2283000; active means hit-call score of the fitted dose curve at least 0.9, where 1 is the maximum; inactive means score below 0.9;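 on outcome: CCL26 protein level quantified by ELISA in parallel with SRB cytotoxicity check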). To be noted: primary human endothelial cells (HUVEC); actives raise or lower the signal. The method in brief: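 Chemicals were added to human umbilical vein endothelium cultures, and Eotaxin-3 was quantified by ELISA at 24 h. Values were derived by bidirectional fitting with DMSO serving as negative control and activity baseline.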

Test [2] has as its target human Peroxisome Proliferator-activated Receptor delta (PPARd), PPARD (gene 5467) (UniProt Q03181). Put plainly: ATG_PPARd_TRANS: Attagene TRANS-FACTORIAL HepG2 Assay for human Peroxisome Proliferator-activated Receptor delta (PPARd) (AID 2283002). The method in brief: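 Cell-based TRANS reporter: HepG2, transient MRTU transfection, 24 h exposure. Readout = reporter mRNA (RT-PCR/CE, 6-FAM). Gain-of-signal fit vs DMSO control.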

Read-out in test [3]: Intercellular Adhesion Molecule 1 (ICAM1), ICAM1 (gene 3383)
The experiment in a line: BSK_3C_ICAM1: BioMAP Diversity Plus: 3C Assay for Intercellular Adhesion Molecule 1 (ICAM1) Biomarker Activity (AID 2283003; active means hit-call score of the fitted dose curve at least 0.9, where 1 is the maximum; inactive means score below 0.9). To be noted: primary human endothelial cells (HUVEC); actives raise or lower the signal. Summed up: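 ICAM-1 levels measured by ELISA after HUVEC cultures in the 3C system had been dosed for 24 h. Gain or loss of signal relative to DMSO was fitted in both directions.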

The target of test [4] is human Retinoic Acid Receptor beta (RARb), RARB (gene 5915) (UniProt P10826). Put plainly: ATG_RARb_TRANS: Attagene TRANS-FACTORIAL HepG2 Assay for human Retinoic Acid Receptor beta (AID 2283004). The method in brief:
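Transient transfection of HepG2 with multiple reporter units → chemical dosing, 24 h → total RNA isolation → RT with oligo(dT) → reporter-specific PCR, 6-FAM primer extension, HpaI digest → capillary electrophoresis. Positive direction vs DMSO control.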

For test [5], the target named is Retinoic acid receptor alpha (Homo sapiens) (UniProt P10276). Put plainly: ATG_RARa_TRANS: Attagene TRANS-FACTORIAL HepG2 Assay for human Retinoic Acid Receptor alpha (RARa) (AID 2283005). The method in brief:
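Reporter transcripts, measured by RT-PCR with fluorescent labeling and capillary electrophoresis after 24 h dosing, reflect activity of an exogenous human RARa–GAL4 fusion in transiently transfected HepG2. Fitted for increase relative to DMSO.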

Test [6] can be described thus: BSK_3C_Proliferation: Cell Proliferation Assessment in the BioMAP Diversity Plus: 3C Assay (AID 2283006; active means hit-call score of the fitted dose curve at least 0.9, where 1 is the maximum; inactive means score below 0.9;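 on AC50: potency may reflect either rise or fall in cell number versus DMSO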). The note with it: primary human endothelial cells (HUVEC). Summed up: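 Read-out is total protein by SRB absorbance at 560 nm, taken as a proxy for relative cell number. Primary human umbilical vein endothelium cultured below confluence was dosed for 48 h, TCA-fixed and SRB-stained; curves were fitted bidirectionally versus DMSO.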

The target in test [7] is Peroxisome proliferator-activated receptor gamma (Homo sapiens) (UniProt P37231). The experiment in a line: ATG_PPARg_TRANS: Attagene TRANS-FACTORIAL HepG2 Assay for human Peroxisome Proliferator-activated Receptor-gamma (PPARg) (AID 2283007). The method in brief: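 Transient transfection of HepG2 with GAL4-UAS-driven reporter units; chemical dosing 24 h; total RNA → oligo(dT) RT → PCR with reporter primers → 6-FAM primer extension → HpaI digest 2 h 37 C → capillary electrophoresis. Positive direction vs DMSO.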
Peroxisome proliferator-activated receptor gamma (Homo sapiens), sequence (P37231 whole entry, looked up, the tested form may be a part): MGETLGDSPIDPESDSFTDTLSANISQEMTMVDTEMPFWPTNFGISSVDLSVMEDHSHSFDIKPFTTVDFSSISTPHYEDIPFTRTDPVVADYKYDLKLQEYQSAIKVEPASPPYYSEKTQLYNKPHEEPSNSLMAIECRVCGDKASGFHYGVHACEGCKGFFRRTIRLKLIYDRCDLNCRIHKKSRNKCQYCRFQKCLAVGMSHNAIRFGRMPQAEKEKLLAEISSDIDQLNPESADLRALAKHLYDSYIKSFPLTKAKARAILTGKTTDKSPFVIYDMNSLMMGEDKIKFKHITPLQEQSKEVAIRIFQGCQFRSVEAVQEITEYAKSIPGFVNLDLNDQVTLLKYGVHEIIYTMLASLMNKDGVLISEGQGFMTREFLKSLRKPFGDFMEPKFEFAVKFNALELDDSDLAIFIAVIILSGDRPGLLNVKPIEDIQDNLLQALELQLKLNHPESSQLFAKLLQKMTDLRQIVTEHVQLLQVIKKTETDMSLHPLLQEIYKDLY

For test [8], the target named is Nuclear receptor subfamily 1 group I member 2 (Homo sapiens) (UniProt O75469). The experiment in a line: ATG_PXR_TRANS: Attagene TRANS-FACTORIAL HepG2 Assay for human Pregnane X Receptor (PXR) (AID 2283008). Summed up: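 Measures mRNA induction of a GAL4-UAS-driven reporter in human HepG2 cells transiently expressing PXR fused to Gal4, following 24 h treatment. DMSO served as negative control and baseline.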
Nuclear receptor subfamily 1 group I member 2 (Homo sapiens), sequence (O75469 whole entry, looked up, the tested form may be a part): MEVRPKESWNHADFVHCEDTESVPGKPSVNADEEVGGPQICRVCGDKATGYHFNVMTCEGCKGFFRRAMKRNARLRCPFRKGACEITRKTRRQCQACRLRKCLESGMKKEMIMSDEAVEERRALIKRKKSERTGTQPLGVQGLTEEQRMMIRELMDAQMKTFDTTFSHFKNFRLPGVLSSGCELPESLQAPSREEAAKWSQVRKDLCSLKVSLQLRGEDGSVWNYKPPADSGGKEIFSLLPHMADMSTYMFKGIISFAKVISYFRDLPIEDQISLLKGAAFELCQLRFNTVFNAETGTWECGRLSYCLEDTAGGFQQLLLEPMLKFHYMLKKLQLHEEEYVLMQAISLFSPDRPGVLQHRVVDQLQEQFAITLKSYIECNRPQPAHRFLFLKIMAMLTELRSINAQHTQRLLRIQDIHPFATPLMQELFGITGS

Test [9] has as its target human Retinoic Acid Receptor gamma (RARg), RARG (gene 5916) (UniProt P13631). The experiment in a line: ATG_RARg_TRANS: Attagene TRANS-FACTORIAL HepG2 Assay for human Retinoic Acid Receptor gamma (RARg) (AID 2283009). Summed up: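 Transient transfection of HepG2 with multi-reporter constructs, then 24 h chemical treatment. Total RNA isolated, reverse-transcribed, PCR-amplified, fluorescently labelled and resolved by capillary electrophoresis; activity scored as mRNA induction versus DMSO.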

Test [10] concerns the target human Peroxisome Proliferator-activated Receptor alpha (PPARa), PPARA (gene 5465) (UniProt Q07869). Put plainly: ATG_PPARa_TRANS: Attagene TRANS-FACTORIAL HepG2 Assay for human Peroxisome Proliferator-activated Receptor alpha (PPARa) (AID 2283001). Summed up: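 Read-out is fluorescence of reporter cDNA fragments resolved by capillary electrophoresis after RT-PCR. Human HepG2 liver cells carried transfected PPARa-Gal4 chimera and GAL4-UAS reporter units, treated 24 h; activity scored as increase over DMSO.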

One may read the AC50 as the concentration giving half of the maximal activity seen.

Structures are written as SMILES. Results filed as inconclusive are left out. Activity calls are given as the source filed them. How the source made its calls, unless noted: active means hit-call score of the fitted dose curve at least 0.9, where 1 is the maximum; inconclusive means response in the unintended direction; inactive means score below 0.9.

human Peroxisome Proliferator-activated Receptor alpha (PPARa), PPARA (gene 5465), sequence (Q07869 whole entry, looked up, the tested form may be a part): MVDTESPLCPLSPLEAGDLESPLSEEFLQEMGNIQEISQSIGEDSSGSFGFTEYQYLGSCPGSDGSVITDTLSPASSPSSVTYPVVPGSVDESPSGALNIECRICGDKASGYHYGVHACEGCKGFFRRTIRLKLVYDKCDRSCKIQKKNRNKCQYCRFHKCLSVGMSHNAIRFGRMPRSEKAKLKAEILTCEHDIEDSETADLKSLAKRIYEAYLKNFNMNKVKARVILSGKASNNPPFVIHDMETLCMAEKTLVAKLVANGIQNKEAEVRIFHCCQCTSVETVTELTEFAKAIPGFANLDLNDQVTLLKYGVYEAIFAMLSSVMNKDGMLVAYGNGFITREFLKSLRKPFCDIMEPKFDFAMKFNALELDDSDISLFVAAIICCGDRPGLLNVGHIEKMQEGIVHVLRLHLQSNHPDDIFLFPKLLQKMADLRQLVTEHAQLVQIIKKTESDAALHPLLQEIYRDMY
human Peroxisome Proliferator-activated Receptor delta (PPARd), PPARD (gene 5467), sequence (Q03181 whole entry, looked up): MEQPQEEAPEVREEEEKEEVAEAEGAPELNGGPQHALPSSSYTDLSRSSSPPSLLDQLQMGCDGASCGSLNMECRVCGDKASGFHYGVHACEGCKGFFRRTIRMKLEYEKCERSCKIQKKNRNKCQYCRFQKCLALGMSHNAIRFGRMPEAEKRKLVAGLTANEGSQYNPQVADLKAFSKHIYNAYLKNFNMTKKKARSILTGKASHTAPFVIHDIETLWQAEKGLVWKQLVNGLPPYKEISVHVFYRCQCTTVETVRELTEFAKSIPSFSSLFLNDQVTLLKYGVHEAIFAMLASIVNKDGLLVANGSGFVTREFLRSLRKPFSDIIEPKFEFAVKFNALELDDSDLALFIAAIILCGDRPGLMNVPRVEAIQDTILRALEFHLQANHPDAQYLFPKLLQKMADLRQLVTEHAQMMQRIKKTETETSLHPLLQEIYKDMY
Retinoic acid receptor alpha (Homo sapiens), sequence (P10276 whole entry, looked up, the tested form may be a part): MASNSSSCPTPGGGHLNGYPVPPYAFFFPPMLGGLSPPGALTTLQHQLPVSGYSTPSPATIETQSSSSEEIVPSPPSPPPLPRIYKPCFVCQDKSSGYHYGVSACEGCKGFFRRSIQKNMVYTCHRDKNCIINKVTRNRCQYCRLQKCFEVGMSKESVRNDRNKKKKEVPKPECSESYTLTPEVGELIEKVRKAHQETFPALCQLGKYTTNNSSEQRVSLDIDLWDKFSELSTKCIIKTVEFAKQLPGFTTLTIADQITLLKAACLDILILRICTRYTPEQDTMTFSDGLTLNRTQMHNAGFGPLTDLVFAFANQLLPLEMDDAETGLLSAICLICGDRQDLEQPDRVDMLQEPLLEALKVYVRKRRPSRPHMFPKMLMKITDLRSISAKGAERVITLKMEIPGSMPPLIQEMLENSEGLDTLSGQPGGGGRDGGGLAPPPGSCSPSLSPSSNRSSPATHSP
human Retinoic Acid Receptor beta (RARb), RARB (gene 5915), sequence (P10826 whole entry, looked up): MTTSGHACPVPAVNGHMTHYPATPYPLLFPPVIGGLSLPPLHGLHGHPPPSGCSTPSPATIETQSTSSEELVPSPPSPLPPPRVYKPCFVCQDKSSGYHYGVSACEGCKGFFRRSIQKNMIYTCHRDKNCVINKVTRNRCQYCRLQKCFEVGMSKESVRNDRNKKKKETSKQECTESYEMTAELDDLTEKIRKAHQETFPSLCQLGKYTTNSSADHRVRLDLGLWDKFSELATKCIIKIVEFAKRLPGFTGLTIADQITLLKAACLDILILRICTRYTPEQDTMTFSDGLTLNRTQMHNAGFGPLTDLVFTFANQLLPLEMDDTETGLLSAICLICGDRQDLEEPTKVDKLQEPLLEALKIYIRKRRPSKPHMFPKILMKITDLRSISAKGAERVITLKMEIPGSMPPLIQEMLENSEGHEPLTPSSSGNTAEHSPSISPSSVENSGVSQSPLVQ
human Retinoic Acid Receptor gamma (RARg), RARG (gene 5916), sequence (P13631 whole entry, looked up): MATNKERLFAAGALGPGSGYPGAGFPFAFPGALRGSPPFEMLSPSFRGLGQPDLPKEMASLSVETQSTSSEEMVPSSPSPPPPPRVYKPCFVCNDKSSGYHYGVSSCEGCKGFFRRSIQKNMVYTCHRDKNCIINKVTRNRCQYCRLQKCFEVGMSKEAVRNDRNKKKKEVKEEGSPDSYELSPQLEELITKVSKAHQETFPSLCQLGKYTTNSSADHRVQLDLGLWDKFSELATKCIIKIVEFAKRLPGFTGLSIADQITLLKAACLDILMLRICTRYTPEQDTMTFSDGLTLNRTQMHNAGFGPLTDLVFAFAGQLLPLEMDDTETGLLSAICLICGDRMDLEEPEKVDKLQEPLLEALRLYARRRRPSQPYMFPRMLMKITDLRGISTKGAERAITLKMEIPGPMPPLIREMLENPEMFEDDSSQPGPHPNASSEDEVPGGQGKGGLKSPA

`CCOP(=O)(NC(C)C)Oc1ccc(SC)c(C)c1` (stereo unspecified): the outcome in test [1], in test [2], in [3], in test [4], in test [5] and in test [6] was inactive. For the same compound, the compound was called inactive in test [8] and in test [9]. For the same compound, the AC50 in test [7] was 32.3 µM (active).

As to `O=c1ccc(=O)[nH][nH]1`, the outcome in test [1], in test [10], in [3], in [6], in test [7] and in [8] was inactive.

In the case of `CC(C)=CC1C(C(=O)OCN2C(=O)C3=C(CCCC3)C2=O)C1(C)C` (stereo unspecified), the result in [1], in test [10] and in [3] was inactive. For the same compound, the AC50 in test [6] was 15.6 µM (active); in test [7] it was 50 µM (active); in test [8], 40.2 µM (active).

On to `CCOP(=S)(OCC)Oc1cc(C)nc(C(C)C)n1`, for which the outcome in [1], in [2], in test [3], in test [6] and in test [8] was inactive. For the same compound, the AC50 in [7] is 50 µM (active).

As for `CCOP(=S)(OCC)OC(Cl)C(Cl)(Cl)Cl` (stereo unspecified), the outcome in test [1], in test [2], in [3], in test [4], in test [5] and in [7] was inactive. The compound was called inactive in [8] and in test [9]. Besides, the AC50 in test [6] was 32.1 µM (active).

Turning to `CC(COc1ccc(Oc2ccccc2)cc1)Oc1ccccn1` (stereo unspecified), the result in test [1], in test [2], in test [3], in test [6] and in test [8] was inactive. Moreover, the AC50 in test [7] is 14.5 µM (active).

Take `Cc1ccn2nc(S(=O)(=O)Nc3c(F)cccc3F)nc2n1`: the result in [1], in test [10], in [3], in [6], in test [7] and in test [8] was inactive. In addition, the result in test [9] was inactive.

Turning to `CCCSP(=O)(OCC)SCCC`, the outcome in [1], in [3], in [4], in [5], in [6] and in test [7] was inactive. For the same compound, the outcome in [8] and in [9] was inactive.

On to `CCOP(=O)(SC(C)CC)N1CCSC1=O` (stereo unspecified), for which the result in test [1], in test [3], in [4], in test [5], in test [6] and in test [7] was inactive. Besides, the compound was classed as inactive in [8].

On to `CC1=NNC(=O)N(/N=C/c2cccnc2)C1`, for which the result in test [1], in [10], in test [3], in [5], in test [6] and in test [7] was inactive. The call in test [8] and in [9] was inactive.

As to `CCc1cnc(C2=NC(C)(C(C)C)C(=O)N2)c(C(=O)O)c1` (stereo unspecified), the outcome in test [1], in [3], in [4], in [6] and in test [7] was inactive.

Turning to `C#CC(C)(C)NC(=O)c1cc(Cl)cc(Cl)c1`, the outcome in test [1], in test [3], in test [5] and in [6] was inactive. Moreover, the AC50 in test [8] is 30.9 µM (active).

On to `CC(=NC#N)N(C)Cc1ccc(Cl)nc1`, for which the outcome in test [1], in test [10], in [3], in [5], in [6] and in test [7] was inactive. Moreover, the compound was classed as inactive in test [8] and in test [9].

`CCCOc1nn(C(=O)NS(=O)(=O)c2ccccc2C(=O)OC)c(=O)n1C`: the result in [1], in [3], in test [6], in test [7], in test [8] and in [9] was inactive.

As to `CC[C@H](C)[C@H]1O[C@]2(C=C[C@@H]1C)C[C@@H]1C[C@@H](C/C=C(\C)[C@@H](O[C@H]3C[C@H](OC)[C@@H](O[C@H]4C[C@H](OC)[C@@H](NC)[C@H](C)O4)[C@H](C)O3)[C@@H](C)/C=C/C=C3\CO[C@@H]4[C@H](O)C(C)=C[C@@H](C(=O)O1)[C@]34O)O2`, the figures for the AC50 in test [1], in test [3] and in test [6] were 5.75 µM (active), 9.48 µM (active) and 1.68 µM (active), respectively. Further, the compound was called inactive in test [10] and in [7].

As to `CCC(CC)Nc1c([N+](=O)[O-])cc(C)c(C)c1[N+](=O)[O-]`, the result in test [1], in test [2] and in test [3] was inactive. For the same compound, the values for the AC50 in test [6], in [7] and in test [8] were 29.2 µM (active), 73.2 µM (active) and 27.6 µM (active), respectively.

For `C[N+]1(C)CCCCC1`, the result in [1], in test [3], in test [4], in [5], in test [6] and in test [7] was inactive. In addition, the outcome in [8] and in [9] was inactive.

With `COP(=O)(OC)SCn1c(=O)oc2cc(Cl)cnc21`, the AC50 was 36.9 µM (active) in [1] and 14.7 µM (active) in test [7]. In addition, the outcome in test [10], in test [3], in [6] and in test [8] was inactive.

(Values after PubChem BioAssay (EPA / NIEHS).)
